Reference: PubChem BioAssay AID652062 (Broad Institute, 2013)
Screen size: about 1,400 compounds; about 1,100 (79%) were called active.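 The calls were made as follows: active = fitted half-maximal concentration of a falling signal no higher than twice the top valid dose in every test run; inconclusive = runs disagree, or flat partial inhibition, or poor fit; inactive = every run inactive: flat, wrong direction, or potency beyond limit.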 The set was probably picked from earlier hits. The list is a sample of the results. Results with a measured potency or affinity are listed apart.

Assay: HIV-1 AD8 envelope cell-cell fusion blockers – cherry-pick, dose response (AID 652062)
Conditions: HeLa-AD8 Env / CEM-CCR5 cell fusion, luciferase; at 35 µM (top of the series) unless noted

Row | Compound | activity change, negative = inhibition
1 | O=C(C[C@@H]1C[C@@H]2c3cc(NC(=O)C4CCOCC4)ccc3O[C@@H]2[C@H](CO)O1)NCCc1ccccc1 | -21%
2 | O=C(C[C@@H]1C[C@H]2c3cc(NC(=O)NC4CCCCC4)ccc3O[C@H]2[C@@H](CO)O1)NCc1ccncc1 | 17.5%
3 | O=C(C[C@@H]1C[C@H]2c3cc(NC(=O)C4CCOCC4)ccc3O[C@H]2[C@@H](CO)O1)NCc1ccccc1 | 37.3%
4 | O=C(C[C@H]1C[C@@H]2c3cc(NC(=O)C4CCC4)ccc3O[C@@H]2[C@@H](CO)O1)NCc1ccc2c(c1)OCO2 | 25.6%
5 | O=C(C[C@H]1C[C@@H]2c3cc(NC(=O)C4CCC4)ccc3O[C@@H]2[C@@H](CO)O1)NCC(F)(F)F | 7.19%
6 | O=C(C[C@@H]1C[C@@H]2c3cc(NC(=O)C4CCC4)ccc3O[C@@H]2[C@@H](CO)O1)NCC(F)(F)F | 37%
7 | CN(C)C(=O)C[C@H]1C[C@@H]2c3cc(NC(=O)NC4CCCCC4)ccc3O[C@@H]2[C@H](CO)O1 | -20.7%
8 | O=C(C[C@H]1C[C@H]2c3cc(NC(=O)Cc4ccncc4)ccc3O[C@H]2[C@@H](CO)O1)NCc1ccncc1 | 20.8%
9 | O=C(C[C@@H]1C[C@@H]2c3cc(NC(=O)Nc4ccccc4)ccc3O[C@@H]2[C@@H](CO)O1)NCc1ccccc1 | 42.6% [at 30 µM]
10 | O=C(C[C@@H]1C[C@@H]2c3cc(NC(=O)c4ccc5c(c4)OCO5)ccc3O[C@@H]2[C@@H](CO)O1)NCc1ccc(Oc2ccccc2)cc1 | 0.613% [at 16 µM]
11 | O=C(C[C@H]1C[C@H]2c3cc(NC(=O)C4CCC4)ccc3O[C@H]2[C@@H](CO)O1)NCc1ccc2c(c1)OCO2 | 38.8% [at 30 µM]
12 | COc1ccc(S(=O)(=O)N(C)C[C@@H]2Oc3ccc(NC(=O)C4CCCCC4)cc3CC(=O)N([C@@H](C)CO)C[C@@H]2C)cc1 | 5.28% [at 16 µM]
13 | O=C(N[C@@H]1CC[C@H](CCNS(=O)(=O)c2ccc(F)cc2)O[C@@H]1CO)C1CC1 | 21.6%
14 | C[C@H]1NC(=O)[C@@]2(C)[C@H](c3ccccc3)[C@H]3COc4ccccc4[C@@H]3N2C1=O | 80.3%
15 | C[C@@]12C(=O)N(Cc3ccco3)CC(=O)N1[C@H]1c3ccccc3OC[C@@H]1[C@@H]2c1ccccc1 | 2.22%
16 | COc1cc2c(cc1OC)C(=O)N1[C@H]3c4cc(Cl)ccc4OC[C@@H]3[C@H](c3ccccc3)[C@]1(C)C(=O)N2 | -26.3%
17 | Cc1cc(Cl)ccc1OCC(=O)NNC(=O)C1CSC2(C)CCC(=O)N12 (stereo not drawn) | 1.11%
18 | COc1ccc([Si](C)(C)[C@H]2[C@H](CCO)O[C@@]3(C(=O)N(Cc4cccc(N5CCOC5=O)c4)c4ccccc43)[C@@H]2C)cc1 | 108%
19 | COc1ccc(S(=O)(=O)N2CCCCC2)cc1NC(=O)CCCOc1ccc(C)cc1 | 3.18%

Row | Compound | activity change, negative = inhibition
20 | COc1ccc(S(=O)(=O)N2CCCCC2)cc1NC(=O)CN(Cc1ccco1)Cc1ccco1 | -14.6%
21 | CCCCCCOc1ccc(OC(=O)c2ccncc2)cc1 | -6.3%
22 | COc1ccc(-c2c(C)nn3c(C(F)(F)F)cc(C)nc23)cc1 | 123%
23 | CSc1ncccc1C(=O)OCC(=O)Nc1ccc(C)c(S(=O)(=O)N2CCOCC2)c1 | -12.3% [at 16 µM]
24 | O=C(COC(=O)c1cc(S(=O)(=O)N2CCOCC2)ccc1O)NCc1ccc2c(c1)OCO2 | 28.5%
25 | CC(=O)Nc1ccc(C(=O)OCC(=O)NC(=O)NCc2ccccc2)cc1 | 16.9%
26 | COCC(=O)Nc1ccc2c(c1)C(=O)N(C)C[C@@H](OC)[C@H](C)CN(C(C)=O)[C@H](C)CO2 | 28.2%
27 | CO[C@H]1CN(C)C(=O)c2ccc(NC(=O)Nc3cccc(F)c3)cc2OC[C@H](C)NC[C@H]1C | 25.2%
28 | CO[C@H]1CN(C)C(=O)c2cc(NC(=O)c3ccc(F)cc3)ccc2OC[C@H](C)N(C(=O)CN(C)C)C[C@@H]1C | 6.3%
29 | CCCC(=O)Nc1ccc2c(c1)OC[C@H](C)N(C(=O)CN(C)C)C[C@@H](C)[C@H](OC)CN(C)C2=O | -2.16%
30 | CO[C@H]1CN(C)C(=O)c2ccc(NC(=O)Nc3cccc(F)c3)cc2OC[C@@H](C)N(C(C)=O)C[C@H]1C | 72.4%
31 | CCc1ccc(C(=O)CN2C(=O)NC(C)(c3ccc(C)cc3)C2=O)cc1 (stereo not drawn) | -27.5%
32 | COc1cccc(S(=O)(=O)N(C)C[C@H]2Oc3cc(C4=CCCC4)ccc3S(=O)(=O)N([C@H](C)CO)C[C@@H]2C)c1 | 27.1%
33 | C[C@H]1CN([C@@H](C)CO)C(=O)Cc2cc(NS(=O)(=O)c3ccccc3)ccc2O[C@@H]1CN(C)Cc1ccc(Cl)c(Cl)c1 | -28.9%
34 | C[C@@H]1CN([C@H](C)CO)C(=O)c2cc(NS(=O)(=O)c3ccc(F)cc3)ccc2O[C@H]1CN(C)Cc1ccc(C(F)(F)F)cc1 | -13.8%
35 | COc1ccc(-c2cn(CC[C@H]3CC[C@H](NS(=O)(=O)c4ccccc4C)[C@H](CO)O3)nn2)cc1 | 2.4%
36 | COc1ccccc1S(=O)(=O)N[C@H]1CC[C@H](CC(=O)N2CCN(C)CC2)O[C@H]1CO | -27.9%
37 | COc1ccc(S(=O)(=O)N[C@@H]2CC[C@@H](CC(=O)NCCc3ccncc3)O[C@@H]2CO)cc1 | -13%
38 | CNC[C@H]1Oc2c(NC(=O)Nc3ccc4c(c3)OCO4)cccc2C(=O)N([C@H](C)CO)C[C@@H]1C | 65.2%
